Only some compounds are listed: those with a hit (about 2.5% of all), similar ones and a draw of the others.
pAkt inh: HTS Assay for Inhibitors of Akt Phophorylation: Primary Screen; AID 651550, 2012; 360,000 compounds, 0.32% hits; Neuro2A IGF-stimulated pAkt S473 HTRF, 20 min; stronger effect = lower value; activity change, % for hits at 50 µM; in the data active means activity change below about -80%; inconclusive means mostly about -51% to -80%; further: on the % scale 0 is the no-effect control and ±100 the full control effect
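Neuro2A cells in DMEM with 0.5% FBS, overnight at 37 deg C, given compound at single 50 µM final, then IGF (6 nM final) for 20 min at 37 deg C. Lysed; phospho-Akt Ser473 by HTRF after 24 h, 665/615 ratio.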
CCT chaperon mod: High-Throughput Screening for Modulators of Cytosolic Chaperonin Activity; purified chaperonin ATPase assay, HTRF ADP detection, 30 min; activity change, % (concentration not given with the values), hits read low; 360,000 compounds, 0.3% hits; AID 651819, 2012; in the data active means activity change below about -30%; further: on the % scale 0 is the no-effect control and ±100 the full control effect
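Nucleotide hydrolysis assay: TRiC at 20–40 nM final (set by batch activity) with 10 uM ATP, 30 min at 37 °C, in presence of 76 uM compound. Detection by competitive ADP HTRF, 30 min ambient.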
Apoferritin bind: qHTS Assay for Identification of Novel General Anesthetics. Ferritin light chain (Equus caballus), P02791. apoferritin/1-aminoanthracene competitive binding, fluorescence. Potency, µM (highest dose often 77.5 µM), without a hit: at the top dose activity change, negative = displacement, actives largely listed as inhibitors. 350,000 compounds, 0.074% hits. AID 485281, 2010; further: potency means the concentration at half of the fitted maximal effect; on the % scale 0 is the no-effect control and ±100 the full control effect; nearly all actives have a fitted effect of over 20% in size
Target sequence (P02791 2-175 limits assumed): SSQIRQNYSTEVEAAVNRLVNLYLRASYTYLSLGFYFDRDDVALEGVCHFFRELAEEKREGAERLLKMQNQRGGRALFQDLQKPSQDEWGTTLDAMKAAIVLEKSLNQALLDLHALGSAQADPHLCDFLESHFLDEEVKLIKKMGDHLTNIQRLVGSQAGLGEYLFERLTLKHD
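Horse-spleen apoferritin (10 uM) was mixed with 50% saturated 1-aminoanthracene in PBS, exposed to compounds for 10 min at room temperature, and read for fluorescence (ex 380 nm, em 535 nm). Competitive displacement was fitted with a four-parameter Hill equation.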
TDP43 rescue: qHTS of TDP-43 Inhibitors | TDP-43 expressing yeast growth rescue, BacTiter-Glo, 24 h | Potency, µM (highest dose often 46.1 µM), for inactives: at the top dose growth rescue (activation), most hits filed as activators | 410,000 compounds, 1.8% hits; further: potency means the concentration at half of the fitted maximal effect; % of control where 0% means no effect; nearly all actives have a fitted effect of over 50% in size
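In this qHTS, compounds that restore growth of yeast expressing TDP-43 appear as activators. Cells (OD600=0.02, galactose medium, raffinose-pregrown) are incubated with compound 24 hr at 30 deg C and growth is quantified by BacTiter-Glo.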
aSyn yeast inh: qHTS of alpha-syn Inhibitors | Potency, µM (highest dose often 46.1 µM), without a hit: at the top dose growth rescue (activation), most hits filed as activators | AID 652106, 2013 | 370,000 compounds, 0.14% hits | Yeast expressing alpha-synuclein, growth rescue, BacTiter-Glo, 24 h; further: potency means the concentration at half of the fitted maximal effect; % of control where 0% means no effect; nearly all actives have a fitted effect of over 65% in size
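Galactose-induced alpha-syn yeast (OD600=0.02, raffinose-pregrown) + pinned cpd, 24 hr, 30 deg C; growth by BacTiter-Glo luminescence. Growth restoration scores as activation.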
Mito fusion yeast: qHTS Assay for Small Molecule Inhibitors of Mitochondrial Division or Activators of Mitochondrial Fusion; Potency, µM (series often up to 46.1 µM), inactives show at the top dose growth rescue (activation), usual class: activators; AID 485298, 2010; S. cerevisiae fusion-defective mutant growth rescue, CellTiterGlo 48 h; 320,000 compounds, 0.23% hits; further: potency means the concentration at half of the fitted maximal effect; % of control where 0% means no effect; nearly all actives have a fitted effect of over 45% in size
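S. cerevisiae fusion-defective temperature-sensitive mutants (e.g. fzo1-1, mgm1-5) grown 48 h at 37C in YPEG (ethanol/glycerol non-fermentable) medium with 23 nl compound per well; growth rescue read as CellTiterGlo luminescence.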
* = called active by the depositor; i = inactive; u = inconclusive; x = no result given; ! = a repeat was not active; [ ] = dose if it differs, or a comment. Unless noted, the call rests on the fitted dose curve; in most records, active means well fitted curve in the direction sought with a large enough effect; inconclusive means small, poorly fitted or top-dose-only effect, or another doubt; inactive means no such curve, though single readings can be large; an effect the other way counts as inactive or inconclusive.

SMILES	pAkt inh	CCT chaperon mod	Apoferritin bind	TDP43 rescue	aSyn yeast inh	Mito fusion yeast
CCOC(=O)[C@]1(C#N)[C@@H]2C=CC(C(C)=O)=CN2[C@@H](C(N)=O)[C@@H]1c1ccsc1	-105.8%*	-0.8	0.0%	7.5%	-1.0%	-3.0%
COc1ccc(S(=O)(=O)NCCc2sc3nc(-c4ccc(C)cc4)nn3c2C)cc1F	x	x	u	22.2%	x	x
COc1ccc2nc(NC(=O)c3nc(S(=O)(=O)Cc4cccc(C)c4)ncc3Cl)sc2c1	x	x	u	34.4%	x	x
C=CCN1CCc2cccc3c2C1Cc1ccc(O)c(O)c1-3 (configuration not stated)	x	x	-16.5%	x	x	x
Cc1ccc2nc(-c3ccncc3)cc(C(=O)N3CCC4(CC3)OCCO4)c2c1	i	-5.7	0.0%	0.8%	-0.3%	10.9%
COc1ccc(N2C(=O)/C(=C/c3ccc(C)o3)C(=O)NC2=S)cc1	i	0.9	-1.2%	7.08µM*	4.9%	3.4%
COC(=O)C1=C(c2ccc(-c3ccccc3)c(F)c2)C[C@@H]2CC[C@H]1N2C(=O)N1CCC(O)CC1	i	-1.7	x	u	0.1%	28.4%
O=C(c1ccc2c(c1)N(Cc1ccc(F)cc1Cl)C(=O)c1ccccc1S2)N1CCC2(CC1)OCCO2	x	x	-7.3%	17.8µM*	x	x
Cc1cccc(C)c1-n1nnnc1C(c1cccs1)N1CCC(n2c(=O)[nH]c3ccccc32)CC1 (configuration not stated)	i	0.4	x	17.7%	7.4%	x
C=Cc1cc(OC)c2c(c1)c(=O)oc1c2cc(OC)c2c(O)ccc(C3OC(C)C(O)C(C)(O)C3O)c21 (configuration not stated)	i	0.2	x	14.1µM*	0.631µM*	x
COCCNC(=O)c1c(NC(=O)c2ccc(Br)o2)n(Cc2ccccc2)c2nc3ccccc3nc12	i	-24.4	37.7%	23.1%	-5.9%	7.08µM*
COc1ccc(CNC(=O)Cn2c(SCC(=O)Nc3ccc(C)c(C)c3)nc3ccccc32)cc1	x	x	38.3%	-6.8%	x	x
COC1=CC(=O)O[C@H](/C=C/c2ccc3c(c2)OCO3)C1	x	x	-0.8%	x	x	x
COc1ccc(/C=N\NC(=O)c2cccc(F)c2)cc1COc1ccccc1	i	-1.4	x	-40.4%	9.8%	x
COC(=O)C1=C(c2ccc(-c3ccccc3)c(F)c2)C[C@@H]2CC[C@H]1N2C(=O)NCC1CC1	i	-0.5	x	-28.5%	-0.8%	20µM*
CC12CCC3C(CC=C4CC(O)CCC43C)C1C/C(=C\N1CCCC1)C2=O (configuration not stated)	x	x	-3.0%	x	x	-2.3%
O=[N+]([O-])c1ccc(O)c([N+](=O)[O-])c1	i	-0.4	-18.5%	-92.2%	3.2%	x
O=C(Nc1ccc2c(c1)OCCO2)c1cccn(Cc2cccc(F)c2)c1=O	x	x	7.6%	35.5µM*	x	x
O=c1c2ccccc2nc(-c2ccc([N+](=O)[O-])cc2)n1-c1ccccc1	i	0.1	-15.0%	0.0%	-1.1%	-0.8%
CCC(=O)N1CCN(c2cc3c(cc2F)c(=O)c(C(=O)O)cn3CC)CC1	i	1.8	x	-18.6%	-5.6%	x
CCOC(=O)c1cc(-c2ccccc2)n(CCCC(=O)Nc2ccc(C)c(C)c2)c1C	x	x	42.6%	-4.7%	x	x
Cc1nn(C)c(C)c1/C=C1/CC2C3CC=C4CC(O)CCC4(C)C3CCC2(C)C1=O (configuration not stated)	i	-1.2	-12.9%	u	12.6%	15.8µM*
CCCOCCN(C(=O)CCl)c1c(CC)cccc1CC	x	x	-6.7%	x	x	x
CC(=O)Nc1ccc(Nc2c(CCC(C)C)c(C)c(C#N)c3nc4ccccc4n23)cc1	x	x	49.3%	6.8%	x	x
Cc1cc(O)c2c(c1)OC(C)(C)C1=C2CC(C)CC1 (configuration not stated)	i	1.7	u	12.6µM*	22.2%	-6.4%
SMILES	pAkt inh	CCT chaperon mod	Apoferritin bind	TDP43 rescue	aSyn yeast inh	Mito fusion yeast
O=c1c2ccccc2[se]n1-c1ccccc1	i	-1.5	u	-94.0%	-92.1%	0.461µM*
COC(=O)c1ccc(NC2=C(Cl)C(=O)OC2OC(=O)c2ccccc2)cc1 (configuration not stated)	i	1.1	-9.1%	22.4µM*	2.5%	-10.5%
CCCc1cc(N2CCN(c3cccc(C)c3C)CC2)n2cnnc2n1	x	x	-15.5%	15.8µM*	x	x
CCOC(=O)c1cccc(NC(=O)c2cnc(N3CCCCC3)c3ccccc23)c1	x	x	230.2%	27.1%	x	x
CC12CCC3C(CCC4CC(=O)C(C(O)C(F)(F)F)CC43C)C1CCC2O (configuration not stated)	i	-2.3	x	14.1µM*	14.0%	x
COC(=O)C1CN(C#N)N(c2ccc(Cl)cc2)C12c1ccccc1-c1ccccc12 (configuration not stated)	i	-7.1	4.3%	15.8µM*	2.8%	7.0%
COC(=O)C1=C(c2ccc(-c3ccccc3)c(F)c2)C[C@@H]2CC[C@H]1N2C(=O)N1CCOCC1	i	-2.0	x	20µM*	-5.6%	26.7%
CC(=NCCC1=CCCCC1)c1c(O)n(C)c(=O)n(C)c1=O	i	-1.6	-4.5%	u	-4.4%	3.2%
COc1ccc(O)c(CN2CCCC(C(=O)c3ccccc3SC)C2)c1 (configuration not stated)	i	-45.1*	-19.2%	0.9%	-2.1%	2.3%
CC(C)=CCCN1CCC(NC(=O)C(O)(c2ccccc2)C2CCCC2)CC1 (configuration not stated)	x	x	-1.4%	x	x	x
CCC(=O)CC(c1ccccc1)c1c(O)c2ccccc2sc1=O (configuration not stated)	i	0.7	-3.6%	25.1µM*	-17.3%	26.3%
CCOc1ccc(N2C(=O)/C(=C/c3ccc(C)o3)C(=O)NC2=S)cc1	i	-1.2	-21.3%	-15.8%	-1.4%	-3.1%
CCn1cc(C(=O)O)c(=O)c2ccc(C)nc21	i	-0.3	4.7%	-4.3%	8.0%	5.8µM*!
O=[N+]([O-])c1ccc(Cl)c([N+](=O)[O-])c1	i	0.2	x	11.2µM*	3.1%	-18.5%
Clc1ccc(COC(Cn2ccnc2)c2ccc(Cl)cc2Cl)cc1 (configuration not stated)	i	-0.8	-8.3%	u	u	3.16µM*
CC1(C)C(C(=O)N2CCN(c3ccc(Cl)cc3)CC2)C1(C)C	i	-2.1	3.5%	u	11.5%	u
Cc1ccc(C)c(S(=O)(=O)c2nnn3c2nc(N2CCN(C)CC2)c2sccc23)c1	x	x	u	-16.6%	x	x
CCOC(=O)CCCc1cc[c]([Sb](=[O])([OH])[OH])cc1	x	x	x	x	2.9%	x
